IL1B secr inh = inhibitors of inflammasome signaling (IL-1 beta secretion). THP-1 LPS/ATP IL-1B secretion, AlphaLISA, 16 h; stronger effect = lower value. activity change, % at 57.5 µM. hit rate 4.7% among 360,000. AID 743279; in the data active means activity change below about -50%; inconclusive means mostly about -30% to -49%; further: on the % scale 0 is the no-effect control and ±100 the full control effect
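THP-1 cells pretreated 1 hr with compounds (up to 57.5 uM final), then stimulated with LPS (250 ng/mL final) plus ATP (1.25 mM final); secreted IL-1B measured by AlphaLISA after 16 hr, decreased signal indicating inhibition.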
TDP1 inh = inhibitors of human tyrosyl-DNA phosphodiesterase TDP1 | Q9NUW8 | recombinant TDP1, AlphaScreen DNA substrate cleavage | Potency, µM (top dose mostly 130 µM), without a hit: at the top dose activity change, negative = inhibition, actives largely listed as inhibitors | hit rate 0.28% among 350,000; further: potency means the concentration at half of the fitted maximal effect; on the % scale 0 is the no-effect control and ±100 the full control effect; nearly all actives have a fitted effect of over 40% in size
Target sequence (Q9NUW8 whole entry, looked up): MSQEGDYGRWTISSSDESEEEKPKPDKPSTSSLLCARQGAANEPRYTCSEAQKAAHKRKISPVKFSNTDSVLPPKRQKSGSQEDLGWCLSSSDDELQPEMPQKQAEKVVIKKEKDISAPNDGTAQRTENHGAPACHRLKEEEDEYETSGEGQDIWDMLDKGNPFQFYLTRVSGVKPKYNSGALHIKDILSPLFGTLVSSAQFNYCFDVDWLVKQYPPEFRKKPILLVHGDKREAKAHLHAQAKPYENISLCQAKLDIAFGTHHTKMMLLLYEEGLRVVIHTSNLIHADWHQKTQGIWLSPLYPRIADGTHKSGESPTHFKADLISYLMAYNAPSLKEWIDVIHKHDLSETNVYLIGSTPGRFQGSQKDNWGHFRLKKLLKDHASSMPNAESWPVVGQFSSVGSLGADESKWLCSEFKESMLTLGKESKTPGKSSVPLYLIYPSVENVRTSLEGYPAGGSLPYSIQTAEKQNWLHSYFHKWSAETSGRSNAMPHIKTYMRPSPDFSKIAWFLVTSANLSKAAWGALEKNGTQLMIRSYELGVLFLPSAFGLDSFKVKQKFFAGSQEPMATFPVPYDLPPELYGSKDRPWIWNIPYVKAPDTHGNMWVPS
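Steps: enzyme plus compound, 15 min RT; add biotin/phosphotyrosine-FITC oligonucleotide (15 nM final), react 5 min; add donor/acceptor beads (10 ug/ml final), 10 min; read AlphaScreen. Tdp1 at 1 nM final.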
TDP1 cell noCPT = qHTS for Inhibitors of human tyrosyl-DNA phosphodiesterase 1 (TDP1): qHTS in cells in absence of CPT. AID 686978, 2013. hit rate 15% among 420,000. Potency, µM (top dose mostly 46.2 µM), for inactives: top-dose activity change, negative = growth inhibition, usual class: inhibitors. DT40 Tdp1-/- hTDP1 cells, no CPT, ATP luminescence, 48 h; further: potency means the concentration at half of the fitted maximal effect; on the % scale 0 is the no-effect control and ±100 the full control effect; nearly all actives have a fitted effect of over 55% in size
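Cells were dispensed at 400 per well, compounds added by pin tool, plates incubated ≥48 hr at 37 °C, then CellTiter-Glo added for 30 min at room temperature before luminescence reading. Line: DT40 Tdp1-/- complemented with hTDP1; camptothecin omitted.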
TGFb inhibitor = inhibitors of TGF-b signaling; HepG2 CAGA-GFP TGF-b/SMAD3 reporter, GFP fluorescence, 18 h; TGF-beta stimulated, 500 pg/mL final; Potency, µM (highest dose often 46.1 µM), inactives show top-dose activity, negative = inhibition, actives largely listed as inhibitors; hit rate 1.2% among 410,000; further: potency means the concentration at half of the fitted maximal effect; on the % scale 0 is the no-effect control and ±100 the full control effect; nearly all actives have a fitted effect of over 65% in size
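HEPG2 CAGA-GFP reporter cells (1000/well, DMEM with 1% FBS) received compounds, then recombinant TGF-beta at 500 pg/mL final for 18 hours at 37 degrees C. Per-cell GFP summed per well was normalised to unstimulated and stimulated DMSO controls before curve fitting.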
DT40 TDP1 CPT = growth inhibition of DT40 Tdp1-/-;hTDP1 cells with camptothecin (screen for TDP1 inhibitors). Potency, µM (series often up to 46.2 µM), for the others: top-dose activity change, negative = growth inhibition, hits mostly inhibitors. chicken DT40 Tdp1-/-;hTDP1 cells + 20 nM CPT, ATP luminescence, 48 h. hit rate 12% among 420,000; further: potency means the concentration at half of the fitted maximal effect; on the % scale 0 is the no-effect control and ±100 the full control effect; nearly all actives have a fitted effect of over 55% in size
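Chicken DT40 Tdp1-/- cells stably complemented with human TDP1 were seeded at 400 cells/well in medium containing 20 nM camptothecin, exposed to pin-transferred compounds, and grown at 37 °C for at least 48 hr. Viability was read as ATP luminescence.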
HepG2 tox = kills HepG2 cells in TGF-b inhibitor counter-screen; HepG2 CAGA-GFP viability, ATP luminescence, 18 h; hit rate 0.76% among 410,000; Potency, µM (series often up to 46.1 µM), for the others: at the highest dose activity change, negative = cytotoxicity, actives largely listed as cytotoxic; further: potency means the concentration at half of the fitted maximal effect
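CellTiter-Glo luminescence gave cytotoxicity after 18 hours at 37 degrees C. The cells were HepG2 CAGA-GFP in 1% FBS DMEM, stimulated with 500 pg/mL TGF-beta after compound addition. %Activity was normalised to no-cell wells (complete cell-killing) and DMSO (no toxicity), and curves were fitted and classified.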
Active calls of the source: *; ? = inconclusive; . = not tested or not shown; [ ] = dose if it differs, or a comment. Rows were chosen to be rich in hits. Some 19% of all compounds tested hit in one or more screens of this group. Unless noted, the call rests on the fitted dose curve; in most records, active means well fitted curve in the direction sought with a large enough effect; inconclusive means small, poorly fitted or top-dose-only effect, or another doubt; inactive means no such curve, though single readings can be large; an effect the other way counts as inactive or inconclusive.

SMILES	IL1B secr inh	TDP1 inh	TDP1 cell noCPT	TGFb inhibitor	DT40 TDP1 CPT	HepG2 tox
COc1cccc(Nc2ncc3nc(CCc4ccccc4)c(=O)n(C[C@H]4CCCO4)c3n2)c1	.	.	?	.	-15%	.
CC1Cc2cc(S(=O)(=O)NCc3ccc(F)cc3)ccc2N1C(=O)C1CCC1 (configuration not stated)	.	0%	2.9µM*	?	?	-12%
COc1ccc(C(NC(=O)C2CCCCC2)c2c(O)ccc3ccccc23)cc1 (configuration not stated)	-19	0%	18µM*	?	?	-9%
CN(c1ccccc1)S(=O)(=O)c1cccc(NS(=O)(=O)c2ccc(/C=C/C(=O)O)cc2)c1	6	0%	-15%	1%	0%	1%
COc1cc(/C=N/NC(N)=O)ccc1OCC(=O)Nc1ccc(C)c(C)c1	-7	-5%	7%	6%	-5%	-17%
COc1ccnc(CSC(N)=Nc2ccccc2OC)c1	-10	2%	13µM*	?	?	-3%
CCOC(=O)c1[nH]c(C)c(C(=O)OCC(=O)NC(C)c2ccc(F)cc2)c1C (configuration not stated)	0	-6%	1.2µM*	3%	1.6µM*	2%
CCOC(=O)N1CCN(C(=O)C2CCC(CNS(=O)(=O)c3ccc(Cl)cc3)CC2)CC1 (configuration not stated)	10	3%	?	-2%	?	1%
CNC(=O)c1ccc(Nc2nnc(-c3ccc(C)c(S(N)(=O)=O)c3)c3ccccc23)cc1	9	.	14%	1%	-6%	-1%
CC1=C(C(=O)N(C(C)C)C(C)C)CC(CC(=O)NCc2ccco2)C(=O)N1Cc1ccc(C(C)(C)C)cc1 (configuration not stated)	-23	.	16µM*	18µM*	21µM*	-32%
CN1CC(=O)N(CC(=O)Nc2ccc(Cl)c(C(F)(F)F)c2)c2ccccc2C1=O	.	5%	?	-2%	?	-2%
COC(=O)c1ccccc1NC(=O)c1cn(-c2ccc(C)c(C)c2)c(=O)c2ccccc12	0	-2%	23µM*	0%	?	-13%
Cc1ccccc1NC(=O)c1csc2c1CCCC2	-22	-3%	21µM*	1%	5.8µM*	-21%
CN(C)c1ccc(/C=C2\c3ccccc3C(=O)N2c2ccccc2)cn1	25	.	-20%	1%	9.2µM*	-44%
COc1ccc(OC)c(NC(=O)CCc2c(C)nc3c(c(C)nn3C(C)(C)C)c2C)c1	.	5%	16µM*	-3%	?	7%
O=C(NCCCc1ccccc1)c1cccc(NC(=O)C2CCCC2)c1	-8	.	-17%	-5%	7%	-16%
O=C(NC(Nc1ncc(S(=O)(=O)c2ccc([N+](=O)[O-])cc2)s1)(C(F)(F)F)C(F)(F)F)c1ccc(Cl)cc1	-76*	6%	15µM*	?	?	-39%
COc1ccc(CCn2c(=N)c(C(=O)NC3CCCC3)cc3c(=O)n4ccccc4nc32)cc1OC	-3	1%	0.65µM*	11%	0.73µM*	3%
C=C(C)COc1ccc(-c2[nH]ncc2Oc2ccccc2OC)c(O)c1	-62*	4%	?	?	?	-110%
CCC(=O)N1CCC2(CC1)Oc1ccc(Cl)cc1C(=O)C21CC(c2ccc(Cl)cc2)=NO1 (configuration not stated)	?	4%	13µM*	-3%	?	-22%
COc1ccc(C2(c3ccc(OC)cc3)NC(=O)N(CC(=O)N(C)C)C2=O)cc1	17	-2%	-9%	2%	0%	0%
O=C(NC1CCCCC1)Oc1cccc2ccccc12	-2	3%	?	-2%	?	-10%
CN(CC(=O)Nc1sc2c(c1C#N)CCCCC2)Cc1nc2ccccc2c(=O)[nH]1	-6	7%	18µM*	-6%	?	-16%
COc1cc(Cl)c(NC(=O)c2cc(S(=O)(=O)N3CCCCC3)c[nH]2)c(OC)c1	.	4%	-18%	-6%	-13%	-11%
CCOc1cc2c(cc1OCC)C(c1ccc(OC)cc1)N(c1ccccc1)C(=O)C2 (configuration not stated)	-1	3%	9%	37%	-4%	-31%
SMILES	IL1B secr inh	TDP1 inh	TDP1 cell noCPT	TGFb inhibitor	DT40 TDP1 CPT	HepG2 tox
O=C(COC(=O)c1ccccc1OCc1ccccc1Cl)NCC1CCCO1 (configuration not stated)	-51*	-7%	?	?	?	-34%
COc1ccc(C(C)(NC(C)=O)c2nc(-c3ccccc3OC)cs2)cc1 (configuration not stated)	-23	.	12µM*	8%	18µM*	-23%
CC(=O)N1CCc2c(sc3c2c(=O)n(-c2ccccc2)c(=O)n3CC(=O)c2ccc(Cl)cc2)C1	.	3%	?	6%	-21%	7%
CCOC(=O)[C@H](CCc1ccccc1)N[C@@H](C)C(=O)N1C(=O)N(C)C[C@H]1C(=O)O	.	.	-7%	.	-2%	.
Cc1cccc(Cn2nnc3ccccc32)c1O	16	0%	-22%	0%	?	22%
CCCCCCc1cc2cc(C(=O)Nc3cccc(OC)c3)c(=O)oc2cc1O	-25	1%	3.7µM*	1%	2.6µM*	-11%
Cc1ccc(-c2nc(CSCC(=O)N3CCOCC3)c(C)o2)cc1	18	0%	-16%	-13%	-3%	-19%
Cc1cnc(CNc2ccnc(-c3ccccc3Cl)n2)cn1	.	11%[56.1 µM]	-5%	.	9%	.
CCCNC(=O)c1ccccc1NC(=O)c1cccc(-n2cnnn2)c1	?	0%	?	6%	?	-11%
Cc1ccc(Cl)cc1N(C)C(=O)c1cc2ccc3cccnc3c2[nH]1	.	4%	8.2µM*	11µM*	6.5µM*	13µM*
CC(C)=CCC/C(C)=C/CO/N=C1/[C@H]2O[C@@H]2[C@@H](O)[C@H]2[C@H]1CCn1c(=O)n(-c3ccccc3)c(=O)n12	.	8%[21 µM]	.	.	.	.
Cc1cc(C)cc(NC(=O)C(=O)NCCCN2CCCC2=O)c1	-2	.	-2%	13%	1%	-6%
CCCCc1nc2c(c3c1C[C@H](C)OC3)CN(S(=O)(=O)c1ccc(Cl)c3nonc13)CC2	.	10%[21 µM]	.	.	.	.
CCN(CC)CCn1c2c(c(SCC(=O)Nc3cc(OC)cc(OC)c3)nc1=O)CCC2	-17	1%	-30%	4%	-21%	-24%

Source: PubChem BioAssay
